Measurements reported in PubChem BioAssay (Tox21).
“And” between values parts separate entries of the source, which are not always exact repeats. Identical values can stand only once. Inconclusive results are not listed. A call without a number means that no potency is given here. Some structures have more than one record in an assay (separate samples or runs), and their calls can disagree. The source made the active and inactive calls. Unless noted, calls come from the whole dose curve; as a rule, active = well fitted curve in the direction sought with a large enough effect in the repeat runs; inconclusive = weak or mixed curves; inactive = no such curve, though single readings can be large; an effect the other way counts as inactive or inconclusive.

Tests used:
[1] = qHTS assay for identifying genotoxic compounds that show differential cytotoxicity against isogenic chicken DT40 cell lines with known DNA damage response pathways - wild type cell line (AID 743012); note: nearly all actives have a fitted effect of over 60% in size; note: potency is the fitted concentration of half-maximal effect
Summary of the method: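 300 wt DT40 cells/well; cpd (DMSO) pintool-transferred after ~0.5 h at 37 C/5% CO2; 40 h incubation; CellTiter-Glo added, 30 min RT; luminescence read.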

[2] = qHTS assay for identifying genotoxic compounds that show differential cytotoxicity against isogenic chicken DT40 cell lines with known DNA damage response pathways - Rev3 mutant cell line (AID 743014); note: nearly all actives have a fitted effect of over 55% in size; note: potency is the fitted concentration of half-maximal effect
[3] = qHTS assay for identifying genotoxic compounds that show differential cytotoxicity against isogenic chicken DT40 cell lines with known DNA damage response pathways - Rad54/Ku70 mutant cell line (AID 743015); note: nearly all actives have a fitted effect of over 60% in size; note: potency is the fitted concentration of half-maximal effect
[4] = qHTS assay to identify small molecule antagonists of the androgen receptor (AR) signaling pathway - cell viability counter screen (AID 743033; note: nearly all actives have a fitted effect of over 45% in size)
[5] = target: Androgen receptor (Homo sapiens) (UniProt P10275); assay: qHTS assay to identify small molecule antagonists of the androgen receptor (AR) signaling pathway (AID 743035; active = well fitted inhibition curve with a large enough effect in the signal ratio in the repeat runs, not every such curve was filed as active; the % refers to the signal ratio)
Summary of the method: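 In this cell-based reporter screen, compounds were tested in concentration series against R1881-activated HEK293 cells expressing beta-lactamase under UAS control; after 16 h at 37C, FRET substrate was added and fluorescence read 2 h later.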

[6] = target: Androgen receptor (Homo sapiens) (UniProt P10275); assay: qHTS assay to identify small molecule agonists of the androgen receptor (AR) signaling pathway (AID 743036; active = well fitted activation curve with a large enough effect in the signal ratio in the repeat runs, with a control signal flat, not every such curve was filed as active; the % refers to the signal ratio)
Summary of the method: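 AR-bla HEK293 cells, 2,000/well; 4 h preincubation 37C/5% CO2; compound (DMSO) 16 h at 37C; LiveBLAzer B/G FRET substrate 2 h RT; fluorescence intensity read-out.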

[7] = target: Androgen receptor (Homo sapiens) (UniProt P10275); assay: qHTS assay to identify small molecule agonists of the androgen receptor (AR) signaling pathway using the MDA cell line (AID 743040; note: nearly all actives have a fitted effect of over 20% in size)
Summary of the method: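 Stable MMTV-luciferase reporter in MDA-kb2 cells; note the promoter carries GR as well as AR response elements. 16 h compound treatment, 37C, 0% CO2; ONE-Glo luminescence endpoint.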

[8] = target: Androgen receptor (Homo sapiens) (UniProt P10275); assay: qHTS assay to identify small molecule antagonists of the androgen receptor (AR) signaling pathway using the MDA cell line (AID 743042; note: nearly all actives have a fitted effect of over 55% in size)
Summary of the method: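 Antagonist mode: compounds plus R1881 agonist added to MDA-kb2 AR-luc cells, incubated 16 h at 37C. Luciferase reporter luminescence quantified, with multiplexed CellTiter-Fluor readout for cell viability.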

[9] = qHTS assay to identify small molecule antagonists of the androgen receptor (AR) signaling pathway using the MDA cell line - cell viability counter screen (AID 743041; note: nearly all actives have a fitted effect of over 45% in size)
Summary of the method: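 Using the breast carcinoma line MDA-kb2 AR-luc, test chemicals were co-incubated with R1881 for 16 h; CellTiter-Fluor reagent, added at 15.5 h, provided a fluorescence measure of live cells.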

Sequence of Androgen receptor (Homo sapiens) (P10275 whole entry, looked up): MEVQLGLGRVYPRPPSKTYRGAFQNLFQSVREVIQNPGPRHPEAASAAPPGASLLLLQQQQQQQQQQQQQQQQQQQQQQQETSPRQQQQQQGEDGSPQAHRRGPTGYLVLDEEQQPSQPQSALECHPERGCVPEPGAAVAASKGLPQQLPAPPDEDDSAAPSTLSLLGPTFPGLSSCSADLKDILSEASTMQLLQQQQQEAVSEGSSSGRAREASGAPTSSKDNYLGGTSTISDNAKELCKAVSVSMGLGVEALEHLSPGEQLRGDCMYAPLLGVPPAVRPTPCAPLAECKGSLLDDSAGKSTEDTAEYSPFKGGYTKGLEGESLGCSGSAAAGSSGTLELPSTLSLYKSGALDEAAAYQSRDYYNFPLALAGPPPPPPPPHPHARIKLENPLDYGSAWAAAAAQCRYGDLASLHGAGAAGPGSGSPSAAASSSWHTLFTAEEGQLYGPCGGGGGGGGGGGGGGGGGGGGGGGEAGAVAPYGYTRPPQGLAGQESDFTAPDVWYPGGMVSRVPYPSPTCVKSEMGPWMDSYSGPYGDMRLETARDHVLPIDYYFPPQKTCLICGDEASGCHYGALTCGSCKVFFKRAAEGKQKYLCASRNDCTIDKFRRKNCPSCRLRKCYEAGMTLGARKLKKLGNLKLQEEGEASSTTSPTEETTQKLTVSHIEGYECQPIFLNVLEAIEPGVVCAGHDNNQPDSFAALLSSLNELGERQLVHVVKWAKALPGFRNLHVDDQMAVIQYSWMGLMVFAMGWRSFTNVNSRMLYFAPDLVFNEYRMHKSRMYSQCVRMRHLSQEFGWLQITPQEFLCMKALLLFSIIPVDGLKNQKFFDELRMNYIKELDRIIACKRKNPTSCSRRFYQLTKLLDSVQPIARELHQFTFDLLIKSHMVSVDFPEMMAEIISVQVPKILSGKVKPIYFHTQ

Row | Structure (SMILES) | Potency [1] | Potency [2] | Potency [3] | outcome [4] | Potency [5] | outcome [6] | outcome [7] | Potency [8] | outcome [9]
1 | COC(C)(C)CCCC(C)C/C=C/C(C)=C/C(=O)OC(C)C (stereo not given) | 29.8 µM (active) and inactive | inactive | inactive | inactive | inactive | inactive | inactive | inactive | 
2 | Nc1ccc(N)cc1 | 54.7 µM (active) | 19.4 µM (active) and 54.5 µM (active) | 26.6 µM (active) and 21.8 µM (active) | inactive |  |  |  |  | 
3 | C=CC(=O)OCCCCCC(C)C | inactive | inactive | inactive | inactive | inactive | inactive | inactive | inactive | 
4 | COc1nc(NC(C)C)nc(NC(C)C)n1 | inactive | inactive | inactive | inactive |  |  |  |  | inactive
5 | CNC(=O)O/N=C(\SC)C(=O)N(C)C | inactive | 61.1 µM (active) | 54.4 µM (active) | inactive | inactive | inactive | inactive | inactive | 
6 | Nc1cc(Cl)cc(Cl)c1 | inactive | inactive | inactive | inactive |  |  |  |  | 
7 | Cc1ccc(N)cc1 | inactive | inactive | inactive | inactive |  |  |  |  | inactive
8 | COP(=S)(OC)SCN1C(=O)c2ccccc2C1=O | 48.6 µM (active) | 61.6 µM (active) | inactive | inactive |  |  |  |  | inactive
9 | O=C(O)C(Br)Br | inactive | inactive | inactive | inactive |  |  |  |  | inactive
10 | CSc1nnc(C(C)(C)C)c(=O)n1N | inactive | inactive | inactive | inactive |  |  |  |  | inactive
11 | COC(=O)Nc1cccc(OC(=O)Nc2cccc(C)c2)c1 | inactive | inactive | inactive | inactive |  |  |  |  | inactive
12 | N#CN=C(N)N | inactive | inactive | inactive | inactive |  |  |  |  | inactive
13 | CCSC(=O)N1CCCCCC1 | inactive | inactive | inactive | inactive |  |  |  |  | inactive
14 | CNc1cnn(-c2cccc(C(F)(F)F)c2)c(=O)c1Cl | inactive | inactive and 61.1 µM (active) | inactive | inactive |  |  |  |  | inactive
15 | C[C@H]1C(=O)O[C@@H]2CCN3CC=C(COC(=O)[C@](C)(O)[C@]1(C)O)[C@H]23 | inactive | inactive and 15.4 µM (active) | inactive and 38.6 µM (active) | inactive |  |  |  |  | inactive
16 | O=[N+]([O-])c1ccc(Cl)cc1 | inactive | inactive | inactive | inactive |  |  |  |  | inactive
17 | CCOP(=S)(OCC)Oc1ccc([N+](=O)[O-])cc1 | inactive | inactive | inactive | inactive |  |  |  |  | inactive
18 | CC(=O)/C=C/c1ccccc1 | inactive | inactive | inactive | inactive |  |  |  |  | inactive
19 | Nc1nc(N)nc(NC2CC2)n1 | inactive | inactive | inactive and 61.1 µM (active) | inactive |  |  |  |  | 
20 | OC[C@@H](O)[C@H]1O[C@@H]2O[C@H](C(Cl)(Cl)Cl)O[C@@H]2[C@H]1O | inactive | inactive | inactive | inactive |  |  |  |  | 
21 | O=C(O)COc1ccccc1 | inactive | inactive | inactive | inactive |  |  |  |  | inactive
22 | O=C(O)c1cc(Oc2ccc(C(F)(F)F)cc2Cl)ccc1[N+](=O)[O-] | inactive | inactive | inactive | inactive |  |  |  |  | inactive
23 | O=C/C=C/c1ccccc1 | inactive | inactive | inactive | inactive |  |  |  |  | inactive
